Experimental data reported in PubChem BioAssay AID485317 (Broad Institute, 2010).
The whole screen tested about 290,000 compounds, of which about 11,000 (3.8%) were called active.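 The calls were made as follows: active = mean replicate inhibition above about 79%, with every replicate also reaching it (limit read from the data); inconclusive = only one of the two criteria met; inactive = mean below limit and not every replicate reaching it.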 This excerpt belongs to a sample that is enriched for actives.

molecular target: FAD-linked sulfhydryl oxidase ALR (Homo sapiens) (UniProt P55789); test: ALR-catalysed DTT oxidation blockers – biochemical, H2O2 detection, HRP-luminol luminescence, single point, primary screen (AID 485317); details: purified ALR, active compounds read high, concentration not given here
Sequence (P55789 whole entry, looked up): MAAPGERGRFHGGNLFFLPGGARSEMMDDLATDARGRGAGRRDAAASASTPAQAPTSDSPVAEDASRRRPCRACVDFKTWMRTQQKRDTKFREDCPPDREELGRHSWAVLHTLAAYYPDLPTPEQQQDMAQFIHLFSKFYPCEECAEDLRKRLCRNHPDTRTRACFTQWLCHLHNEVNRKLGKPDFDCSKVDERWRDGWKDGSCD

Compound | inhibition
Cc1nn(Cc2ccccc2)c(C)c1C(=O)N1CCN(CC(=O)Nc2ccccc2Cl)CC1 | -4.78% (inactive)
Cc1ccc2nc(-c3ccccc3)cc(C(=O)O)c2c1 | 89.7% (active)
CCOc1ccc(NC(=O)COc2ccc(C(=O)N3CCC(C(N)=O)CC3)cc2OC)cc1 | -0.853% (inactive)
COc1ccc(OCCCC(=O)Nc2cccc(S(=O)(=O)N3CCCCCC3)c2)cc1 | -4.87% (inactive)
COC(=O)c1c(NC(=O)c2cccs2)sc2c1CCCC2 | -1.37% (inactive)
Cc1ccc(NC(=O)COc2coc(CN3CCc4ccccc4C3)cc2=O)cc1Cl | -8.1% (inactive)
Cc1nn(-c2ccccn2)c2c1C(c1ccncc1)C1=C(CC(C)(C)CC1=O)N2 (configuration not stated) | 16% (inactive)
O=C(NCCCc1ccccc1)C1CCC(=O)N(CCc2ccc(Cl)cc2)C1 (configuration not stated) | 0.977% (inactive)
CCOc1ccc(Br)cc1S(=O)(=O)N1CCC(C(=O)O)CC1 | -9.17% (inactive)
CN(C(=O)CN1C(=O)/C(=C/c2ccc(Cl)cc2)SC1=S)C1CCS(=O)(=O)C1 (configuration not stated) | -8.19% (inactive)
O=C(CSc1nc2[nH]c(=O)[nH]c(=O)c2s1)Nc1cccc(F)c1 | 98.7% (active)
CCOC(=O)Cc1csc(SCc2cc(=O)oc3cc(O)ccc23)n1 | 97.7% (active)
COc1ccc(C2(C)ON(c3ccccc3C(F)(F)F)C2=O)cc1 (configuration not stated) | 1.44% (inactive)
COc1cccc(C2=CC(=O)C[C@H](c3ccc(OC)c(OC)c3)C2)c1 | -2.35% (inactive)
COc1ccc2cc(C3=CC(=O)C[C@H](c4ccc5c(c4)OCO5)C3)ccc2c1 | 0.243% (inactive)
COCCNC(=O)CN1C(=O)CSc2ncccc21 | 95.3% (active)
CN(CC(=O)Nc1c(Cl)cccc1Cl)C(=O)CC1OC(=O)c2ccccc21 (configuration not stated) | 1.28% (inactive)
COc1ccc(/C(C)=N/NC(=O)c2ccc3nc[nH]c3c2)cc1 | -6.54% (inactive)
CCOC(=O)C1CCN(C(=O)c2cccc(S(=O)(=O)N(CC)c3ccccc3)c2)CC1 | -13.6% (inactive)
Cc1c(C(=O)Nc2ccccn2)oc2ccc(Br)cc12 | 1.89% (inactive)
COc1ccc(S(=O)(=O)N2CCN(c3cnccn3)CC2)cc1 | -0.305% (inactive)
Cc1ccc(Nc2nnc(SCc3ccccc3)s2)cc1 | -12.9% (inactive)
[O-][n+]1ccc(OCc2ccccc2)cc1 | -3.31% (inactive)
O=C(Nc1ccccc1N1CCCC1)c1ccc(F)c(S(=O)(=O)N2CCOCC2)c1 | 43.8% (inactive)
COc1cccc(C(=O)Nc2ccc(N3CCN(C(=O)c4ccco4)CC3)cc2)c1 | -0.228% (inactive)
CCOc1ccc(/C=N/NC(=O)C(C)Sc2ccccn2)cc1OCC (configuration not stated) | -8.94% (inactive)
Cc1c(C(=O)NNC(=O)c2ccncc2)oc2ccccc12 | 2.8% (inactive)
